Results filed as inconclusive are left out. The source made the active and inactive calls. The calls were made as follows, unless noted: active = hit-call score of the fitted dose curve at least 0.9, where 1 is the maximum; inactive = score below 0.9.
Legend:
[1] = molecular target: human RAR-related Orphan Receptor gamma (RORg), RORC (gene 6097) (UniProt P51449); experiment: ATG_RORg_TRANS: Attagene TRANS-FACTORIAL HepG2 Assay for human RAR-related Orphan Receptor gamma (RORg) (AID 2283011; active = hit-call score of the fitted dose curve at least 0.9, where 1 is the maximum)
human RAR-related Orphan Receptor gamma (RORg), RORC (gene 6097), sequence (P51449 whole entry, looked up, the tested form may be a part): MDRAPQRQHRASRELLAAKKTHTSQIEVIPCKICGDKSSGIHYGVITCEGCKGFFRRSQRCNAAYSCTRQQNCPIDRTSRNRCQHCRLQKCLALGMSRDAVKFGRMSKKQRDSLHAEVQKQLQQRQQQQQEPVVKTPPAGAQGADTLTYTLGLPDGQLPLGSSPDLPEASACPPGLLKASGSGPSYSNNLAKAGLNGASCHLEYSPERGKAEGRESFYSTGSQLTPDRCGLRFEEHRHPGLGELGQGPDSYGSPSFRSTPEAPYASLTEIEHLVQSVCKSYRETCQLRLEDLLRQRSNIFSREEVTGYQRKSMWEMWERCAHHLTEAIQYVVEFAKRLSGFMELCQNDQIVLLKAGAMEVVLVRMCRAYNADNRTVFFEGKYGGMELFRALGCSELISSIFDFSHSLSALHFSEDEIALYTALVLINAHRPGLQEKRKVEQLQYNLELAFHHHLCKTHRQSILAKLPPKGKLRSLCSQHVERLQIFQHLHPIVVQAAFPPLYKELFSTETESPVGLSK
Summary of the method: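 Reporter transcripts from a transfected RORg-GAL4 chimera in HepG2 cells were quantified 24 h after dosing by RT-PCR, 6-FAM labelling, HpaI digestion and capillary electrophoresis; increases over DMSO baseline were fitted.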

[2] = molecular target: human Retinoid X Receptor beta (RXRb), RXRB (gene 6257) (UniProt P28702); experiment: ATG_RXRb_TRANS: Attagene TRANS-FACTORIAL HepG2 Assay for human Retinoid X Receptor beta (RXRb) (AID 2283013; active = hit-call score of the fitted dose curve at least 0.9, where 1 is the maximum)
human Retinoid X Receptor beta (RXRb), RXRB (gene 6257), sequence (P28702 whole entry, looked up, the tested form may be a part): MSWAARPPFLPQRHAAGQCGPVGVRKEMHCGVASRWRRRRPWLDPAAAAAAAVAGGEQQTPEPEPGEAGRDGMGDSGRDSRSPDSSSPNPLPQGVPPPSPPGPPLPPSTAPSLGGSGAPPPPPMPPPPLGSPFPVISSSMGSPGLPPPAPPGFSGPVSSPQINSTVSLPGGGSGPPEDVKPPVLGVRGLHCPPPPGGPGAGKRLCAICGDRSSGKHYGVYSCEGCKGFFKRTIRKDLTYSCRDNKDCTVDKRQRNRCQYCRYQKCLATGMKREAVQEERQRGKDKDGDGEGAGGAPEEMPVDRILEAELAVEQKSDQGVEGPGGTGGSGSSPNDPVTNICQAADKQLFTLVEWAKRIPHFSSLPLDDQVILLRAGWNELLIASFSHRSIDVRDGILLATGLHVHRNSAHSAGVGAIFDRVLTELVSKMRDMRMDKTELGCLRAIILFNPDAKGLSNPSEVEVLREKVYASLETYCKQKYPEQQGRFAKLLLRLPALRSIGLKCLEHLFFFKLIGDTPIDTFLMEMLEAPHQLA
Summary of the method: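 Read-out: reporter mRNA induction via RT-PCR plus capillary electrophoresis fluorescence, analysed as signal increase relative to DMSO. Cells were human HepG2, transiently transfected with GAL4-UAS reporter constructs and chimeric receptor-Gal4 fusions, dosed for 24 h.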

[3] = read-out: E-selectin (Homo sapiens) (UniProt P16581); experiment: BSK_3C_Eselectin: BioMAP Diversity Plus: 3C Assay for Eselectin Biomarker Activity (AID 2283015); details: primary human endothelial cells (HUVEC); actives raise or lower the signal
Summary of the method: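 E-selectin ELISA readout, fitted bidirectionally relative to DMSO, taken 24 h post-dosing in HUVEC cultures of the 3C system. Overt cytotoxicity tracked with sulforhodamine B staining of parallel wells.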

[4] = read-out: Interleukin-1 alpha (IL1a), IL1A (gene 3552); experiment: BSK_BE3C_IL1a: BioMAP Diversity Plus: BE3C Assay for Interleukin-1 alpha (IL1a) Biomarker Activity (AID 2283016); details: primary human bronchial epithelial cells; actives raise or lower the signal
Summary of the method: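 ELISA read-out of IL-1a from human lung bronchial epithelial primary cells, 24 h post-dose. Gain or loss of signal fitted relative to DMSO negative control.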

[5] = read-out: Monocyte Chemoattractant Protein-1 (MCP1), CCL2 (gene 6347); experiment: BSK_3C_MCP1: BioMAP Diversity Plus: 3C Assay for Monocyte Chemoattractant Protein-1 (MCP1) Biomarker Activity (AID 2283017); details: primary human endothelial cells (HUVEC); actives raise or lower the signal
Summary of the method: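 MCP-1 was measured by ELISA 24 h after dosing in primary HUVEC 3C cultures and fitted in both directions relative to DMSO; cytotoxicity was checked by SRB total-protein staining in parallel wells.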

[6] = read-out: Monocyte Chemoattractant Protein-1 (MCP1), CCL2 (gene 6347); experiment: BSK_4H_MCP1: BioMAP Diversity Plus: 4H Assay for Monocyte Chemoattractant Protein-1 (MCP1) Biomarker Activity (AID 2283018); details: primary human endothelial cells (HUVEC); actives raise or lower the signal
Summary of the method: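 HUVEC primary cells, 24 h post-dose, MCP-1 by ELISA. Gain or loss of signal fitted bidirectionally vs DMSO baseline. Cytotoxicity: SRB stain (0.1% after 10% TCA fixation), read 560 nm, parallel cultures.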

[7] = read-out: Human Leukocyte Antigen - DR isotype (HLADR), HLA-DRA (gene 3122); experiment: BSK_3C_HLADR: BioMAP Diversity Plus: 3C Assay for Human Leukocyte Antigen - DR isotype (HLADR) Biomarker Activity (AID 2283019); details: primary human endothelial cells (HUVEC); actives raise or lower the signal
Summary of the method: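 Bidirectional fitting against DMSO was applied to the HLA-DR ELISA signal from human umbilical vein endothelial cells, 24 h post-dose. Cytotoxicity came from parallel SRB total-protein staining; 3C proliferation was counted by SRB at 48 h.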

[8] = read-out: Interleukin-8 (IL8), CXCL8 (gene 3576); experiment: BSK_3C_IL8: BioMAP Diversity Plus: 3C Assay for Interleukin-8 (IL8) Biomarker Activity (AID 2283020); details: primary human endothelial cells (HUVEC); actives raise or lower the signal
Summary of the method: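 HUVEC, 3C stimulation; 24 h compound exposure; IL-8 read by ELISA; gain or loss of signal fitted relative to DMSO control.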

[9] = read-out: Monokine induced gamma interferon (MIG), CXCL9 (gene 4283); experiment: BSK_3C_MIG: BioMAP Diversity Plus: 3C Assay for Monokine induced gamma interferon (MIG) Biomarker Activity (AID 2283021); details: primary human endothelial cells (HUVEC); actives raise or lower the signal
Summary of the method: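 HUVEC, 3C system; 24 h chemical exposure; MIG by ELISA; bidirectional fit vs DMSO baseline.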

[10] = BSK_3C_SRB: Viability Assessment in the BioMAP Diversity Plus: 3C Assay (AID 2283023); details: primary human endothelial cells (HUVEC);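 also: fitted both ways against DMSO so a hit may be signal rise or drop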
Summary of the method: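 Cytotoxicity readout in parallel HUVEC 3C cultures: after 24 h compound exposure, cells fixed with 10% TCA, stained with 0.1% SRB and read at 560 nm. Gain or loss relative to DMSO fitted.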

[11] = read-out: Matrix Metallopeptidase 1 (MMP1), MMP1 (gene 4312); experiment: BSK_BE3C_MMP1: BioMAP Diversity Plus: BE3C Assay for Matrix Metallopeptidase 1 (MMP1) Biomarker Activity (AID 2283024); details: primary human bronchial epithelial cells; actives raise or lower the signal
Summary of the method: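 ELISA read-out of MMP1 in human lung bronchial epithelial primary cultures, 24 h post-dose; bidirectional curve fit vs DMSO baseline, gain or loss of signal scored.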

[12] = BSK_3C_Vis: BioMAP Diversity Plus: 3C Assay for Morphology Visualization (AID 2283025); details: primary human endothelial cells (HUVEC);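 also: fitted both ways so gain or loss versus DMSO counts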;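 as to AC50: light microscopy image of cell morphology used as background control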
Summary of the method: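 HUVEC, 3C system; light microscopy of morphology at 24 h post-dose. Bidirectional fit vs DMSO baseline. Secondary readout, background-control function.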

[13] = read-out: Pselectin, SELP (gene 6403); experiment: BSK_4H_Pselectin: BioMAP Diversity Plus: 4H Assay for Pselectin Biomarker Activity (AID 2283026); details: primary human endothelial cells (HUVEC); actives raise or lower the signal
Summary of the method: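 HUVEC, 24 h chemical exposure; P-selectin read by ELISA. Bidirectional curve fit vs DMSO baseline; gain or loss of signal scored.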

[14] = BSK_BE3C_SRB: Viability Assessment in the BioMAP Diversity Plus: BE3C Assay (AID 2283028); details: primary human bronchial epithelial cells;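 as to AC50: fitted both ways so AC50 may mark signal gain or loss versus DMSO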
Summary of the method: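 Cytotoxicity read-out: SRB (0.1%) staining of TCA-fixed (10%) human lung bronchial epithelial cells, absorbance 560 nm, 24 h post-dosing. Curves fitted both directions relative to DMSO.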

[15] = read-out: Thrombomodulin, THBD (gene 7056); experiment: BSK_3C_Thrombomodulin: BioMAP Diversity Plus: 3C Assay for Thrombomodulin Biomarker Activity (AID 2283029); details: primary human endothelial cells (HUVEC); actives raise or lower the signal
Summary of the method: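 HUVEC, 3C conditions; compound 24 h; thrombomodulin by ELISA; bidirectional curve fit vs DMSO baseline; parallel SRB total-protein staining for cytotoxicity.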

[16] = read-out: Urokinase-type plasminogen activator receptor (uPAR), PLAUR (gene 5329); experiment: BSK_4H_uPAR: BioMAP Diversity Plus: 4H Assay for Urokinase-type plasminogen activator receptor (uPAR) Biomarker Activity (AID 2283030); details: primary human endothelial cells (HUVEC); actives raise or lower the signal
Summary of the method: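 uPAR level read by ELISA on HUVEC cultures (BioMAP 4H) 24 h post-dosing, analyzed for gain or loss relative to DMSO. Parallel SRB staining assessed overt cytotoxicity.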

[17] = molecular target: human Thyroid Receptor alpha (THRa1), THRA (gene 7067) (UniProt P10827); experiment: ATG_THRa1_TRANS: Attagene TRANS-FACTORIAL HepG2 Assay for human Thyroid Receptor alpha (THRa1) (AID 2283014; active = hit-call score of the fitted dose curve at least 0.9, where 1 is the maximum)
human Thyroid Receptor alpha (THRa1), THRA (gene 7067), sequence (P10827 whole entry, looked up, the tested form may be a part): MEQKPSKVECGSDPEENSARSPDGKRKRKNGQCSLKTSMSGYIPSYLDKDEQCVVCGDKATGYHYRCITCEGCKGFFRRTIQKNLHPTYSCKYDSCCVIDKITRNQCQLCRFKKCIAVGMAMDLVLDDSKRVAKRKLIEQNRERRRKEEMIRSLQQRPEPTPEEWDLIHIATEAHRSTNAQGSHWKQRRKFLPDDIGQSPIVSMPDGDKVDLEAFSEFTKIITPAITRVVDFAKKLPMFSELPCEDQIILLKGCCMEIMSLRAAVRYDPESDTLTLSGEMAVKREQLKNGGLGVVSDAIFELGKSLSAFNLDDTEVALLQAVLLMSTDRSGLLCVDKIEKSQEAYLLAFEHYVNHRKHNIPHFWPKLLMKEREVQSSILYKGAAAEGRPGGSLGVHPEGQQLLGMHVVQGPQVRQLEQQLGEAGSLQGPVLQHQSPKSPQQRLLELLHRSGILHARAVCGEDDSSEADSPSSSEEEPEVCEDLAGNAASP
Summary of the method: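 Transcripts from GAL4-UAS-driven reporters, measured after 24 h compound exposure by RT-PCR plus capillary electrophoresis of 6-FAM-labeled fragments, were fitted for gain of signal relative to DMSO. Cells: transiently transfected HepG2 expressing NR-Gal4 chimeras.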

[18] = molecular target: Retinoic acid receptor RXR-alpha (Homo sapiens) (UniProt P19793); experiment: ATG_RXRa_TRANS: Attagene TRANS-FACTORIAL HepG2 Assay for human Retinoid X Receptor alpha (RXRa) (AID 2283012; active = hit-call score of the fitted dose curve at least 0.9, where 1 is the maximum)
Retinoic acid receptor RXR-alpha (Homo sapiens), sequence (P19793 whole entry, looked up, the tested form may be a part): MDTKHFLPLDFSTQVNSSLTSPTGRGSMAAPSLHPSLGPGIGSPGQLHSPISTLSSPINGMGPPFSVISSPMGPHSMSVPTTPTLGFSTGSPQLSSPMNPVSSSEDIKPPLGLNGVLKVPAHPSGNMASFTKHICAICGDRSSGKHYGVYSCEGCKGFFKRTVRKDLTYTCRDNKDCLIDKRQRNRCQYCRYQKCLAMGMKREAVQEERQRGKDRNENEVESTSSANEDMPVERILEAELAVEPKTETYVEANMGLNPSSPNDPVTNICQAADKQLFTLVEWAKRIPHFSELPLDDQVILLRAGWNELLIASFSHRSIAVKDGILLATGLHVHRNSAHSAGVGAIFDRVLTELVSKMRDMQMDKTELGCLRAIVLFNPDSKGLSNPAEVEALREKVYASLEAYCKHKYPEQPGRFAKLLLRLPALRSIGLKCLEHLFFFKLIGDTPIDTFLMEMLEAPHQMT
Summary of the method: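 Read-out: fluorescent reporter-transcript fragments quantified by capillary electrophoresis after RT-PCR. Transiently transfected HepG2 cells carrying GAL4-UAS reporters and NR-GAL4 chimeras were exposed to chemical for 24 h; activity scored as increase over DMSO.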

[19] = molecular target: human Vitamin D Receptor (VDR), VDR (gene 7421) (UniProt P11473); experiment: ATG_VDR_TRANS: Attagene TRANS-FACTORIAL HepG2 Assay for human Vitamin D Receptor (VDR) (AID 2283022; active = hit-call score of the fitted dose curve at least 0.9, where 1 is the maximum)
human Vitamin D Receptor (VDR), VDR (gene 7421), sequence (P11473 whole entry, looked up, the tested form may be a part): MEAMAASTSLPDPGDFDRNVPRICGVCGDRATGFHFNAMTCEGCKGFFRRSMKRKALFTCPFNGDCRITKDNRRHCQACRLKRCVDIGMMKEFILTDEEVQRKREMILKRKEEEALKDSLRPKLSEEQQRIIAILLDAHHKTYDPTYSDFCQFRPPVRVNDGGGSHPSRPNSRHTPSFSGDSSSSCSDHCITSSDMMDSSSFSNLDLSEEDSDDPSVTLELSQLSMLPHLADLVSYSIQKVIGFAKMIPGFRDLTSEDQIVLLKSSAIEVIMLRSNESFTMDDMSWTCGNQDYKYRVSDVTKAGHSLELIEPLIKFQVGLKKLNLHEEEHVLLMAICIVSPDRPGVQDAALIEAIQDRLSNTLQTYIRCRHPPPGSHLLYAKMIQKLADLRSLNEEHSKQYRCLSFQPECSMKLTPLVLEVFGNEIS
Summary of the method: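 Transactivation by an exogenous VDR-Gal4 chimera in transiently transfected HepG2 cells was measured as reporter transcript level 24 hours after chemical treatment. RT-PCR products were analysed by capillary electrophoresis and fitted in the positive direction relative to DMSO.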

[20] = BSK_4H_SRB: Viability Assessment in the BioMAP Diversity Plus: 4H Assay (AID 2283027); details: primary human endothelial cells (HUVEC);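 also: cells exposed to compound for 24 h before staining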;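 as to AC50: curves fitted both ways versus DMSO so AC50 may be loss or gain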
Summary of the method: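 Cytotoxicity read-out in primary human endothelial cells: after 24 h compound exposure, cells were TCA-fixed (10%), stained with 0.1% SRB and absorbance taken at 560 nm. Values fitted in both directions relative to DMSO.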

Measured: AC50

E-selectin (Homo sapiens), sequence (P16581 whole entry, looked up): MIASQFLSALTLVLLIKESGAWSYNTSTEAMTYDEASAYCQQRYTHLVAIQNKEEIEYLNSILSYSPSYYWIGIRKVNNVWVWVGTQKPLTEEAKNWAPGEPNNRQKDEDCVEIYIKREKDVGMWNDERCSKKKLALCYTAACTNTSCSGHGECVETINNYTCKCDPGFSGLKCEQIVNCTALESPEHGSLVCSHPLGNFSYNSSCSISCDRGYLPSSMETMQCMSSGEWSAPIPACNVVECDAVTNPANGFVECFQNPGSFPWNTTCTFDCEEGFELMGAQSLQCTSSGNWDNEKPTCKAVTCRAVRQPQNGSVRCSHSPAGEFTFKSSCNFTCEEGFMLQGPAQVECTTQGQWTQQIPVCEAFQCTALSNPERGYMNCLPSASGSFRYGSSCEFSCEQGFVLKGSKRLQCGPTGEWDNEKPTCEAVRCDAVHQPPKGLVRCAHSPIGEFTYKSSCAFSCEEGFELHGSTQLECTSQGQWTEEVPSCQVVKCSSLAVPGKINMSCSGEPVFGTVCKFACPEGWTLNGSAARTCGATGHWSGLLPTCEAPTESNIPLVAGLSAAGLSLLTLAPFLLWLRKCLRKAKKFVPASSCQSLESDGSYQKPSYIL

CC1(C)C(C=C(Cl)Cl)C1C(=O)OC(C#N)c1cccc(Oc2ccccc2)c1 (configuration not stated)
active: [6] 9.17 µM | [10] 8.06 µM
not listed: [17] | [18] | [19] | [20]
inactive: all other assays above

CS(=O)(=O)c1ccc(C(=O)C2C(=O)CCCC2=O)c([N+](=O)[O-])c1
not listed: [18] | [19] | [20]
inactive: all other assays above

COC(=O)N(C(=O)N1CO[C@@]2(C(=O)OC)Cc3cc(Cl)ccc3C2=N1)c1ccc(OC(F)(F)F)cc1
active: [6] 6.07 µM | [10] 3.97 µM | [13] 5.19 µM | [20] 7.13 µM | [14] 5.81 µM
inactive: all other assays above

CCOc1nc(C(Cl)(Cl)Cl)ns1
active: [7] 13.8 µM
not listed: [18] | [20]
inactive: all other assays above

Cc1cnc(C2=NC(C)(C(C)C)C(=O)N2)c(C(=O)O)c1 (configuration not stated)
not listed: [19]
inactive: all other assays above

N#Cc1c[nH]cc1-c1cccc2c1OC(F)(F)O2
active: [2] 1.68 µM | [5] 20 µM | [7] 20 µM | [8] 8.82 µM | [10] 11.6 µM | [12] 11.2 µM | [13] 11.7 µM | [20] 6.27 µM | [16] 14.7 µM
not listed: [18] | [19]
inactive: all other assays above

CS(=O)(=O)c1cc(C(F)(F)F)ccc1C(=O)c1cnoc1C1CC1
not listed: [17] | [18] | [20]
inactive: all other assays above

CNC(=O)Oc1cccc2ccccc12
active: [10] 12.4 µM | [12] 13.7 µM | [13] 16.7 µM
not listed: [18]
inactive: all other assays above

CCNP(=S)(OC)O/C(C)=C/C(=O)OC(C)C (configuration not stated)
not listed: [17] | [18] | [19] | [20]
inactive: all other assays above

CO/N=C(/C1=NOCCO1)c1ccccc1Oc1ncnc(Oc2ccccc2Cl)c1F
active: [3] 6.21 µM | [5] 20.1 µM | [7] 9.24 µM | [8] 20 µM | [10] 13.4 µM | [12] 20 µM | [16] 15.5 µM
not listed: [6] | [18] | [19] | [20]
inactive: all other assays above

CC(C)(C)C(=O)C(Oc1ccc(Cl)cc1)n1cncn1 (configuration not stated)
active: [7] 31.4 µM
not listed: [1] | [18] | [19] | [20]
inactive: all other assays above
